Data taken from PubChem BioAssay (NCATS).
Results filed as inconclusive are left out. Active and inactive are the calls of the source. The call rests on the fitted dose curve; in most records, active means well fitted inhibition curve with a large enough effect; inconclusive means small, poorly fitted or top-dose-only effect; inactive means flat fitted curve, though single readings scatter.

Tested on: not listed separately
Test: qHTS profiling for inhibitors of Plasmodium falciparum proliferation (AID 504749);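 further: 0% = DMSO vehicle and full inhibition = artemisinin control; nearly all actives have a fitted effect of over 60% in size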
Details: P. falciparum in erythrocytes, SYBR Green DNA, 72 h; at 12.8 µM (top of the series); parasite line A
Procedure, shortened: (§1)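 Three-day growth assay of blood-stage parasites in erythrocytes (0.3% parasitemia, 2.5% hematocrit) at 37 C, 5% CO2, quantified by SYBR Green DNA staining after overnight detergent lysis.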

SMILES	activity, negative = inhibition
CN(C)CC/C=C1\c2ccccc2CSc2ccccc21	4.44% (inactive)
CC(C)N1CCN(c2ccc(OC[C@@H]3CO[C@@](Cn4cncn4)(c4ccc(Cl)cc4Cl)O3)cc2)CC1	5.81% (inactive)
C[C@@H]1CCC[C@H](C)N1NC(=O)c1ccc(Cl)c(S(N)(=O)=O)c1	12.8% (inactive)

Tested on: 3D7
Test: as above
Details: P. falciparum in erythrocytes, SYBR Green DNA, 72 h; series mostly up to 12.8 µM; activity, negative = inhibition: at the top concentration
Procedure, shortened: as §1

SMILES	activity, negative = inhibition
C[N+](C)(C)CC(O)CC(=O)O (centres undefined)	-14.1% [at 28.7 µM] (inactive)
CN(C)CC/C=C1\c2ccccc2CSc2ccccc21	-12.8% (inactive)
CC(C)N1CCN(c2ccc(OC[C@@H]3CO[C@@](Cn4cncn4)(c4ccc(Cl)cc4Cl)O3)cc2)CC1	-11.1% (inactive)
C[C@@H]1CCC[C@H](C)N1NC(=O)c1ccc(Cl)c(S(N)(=O)=O)c1	3.41% (inactive)
O=C(Cc1cccs1)NC1C(=O)N2C(C(=O)[O-])=C(C[n+]3ccccc3)CSC12 (centres undefined)	5.69% [at 28.7 µM] (inactive)

Tested on: 7G8
Test: as above
Details: P. falciparum in erythrocytes, SYBR Green DNA, 72 h; series mostly up to 12.8 µM; activity, negative = inhibition: at the top concentration
Procedure, shortened: as §1

SMILES	activity, negative = inhibition
C[N+](C)(C)CC(O)CC(=O)O (centres undefined)	-28.2% [at 28.7 µM] (inactive)
C[C@@H]1CCC[C@H](C)N1NC(=O)c1ccc(Cl)c(S(N)(=O)=O)c1	0.549% (inactive)
O=C(Cc1cccs1)NC1C(=O)N2C(C(=O)[O-])=C(C[n+]3ccccc3)CSC12 (centres undefined)	-9.05% [at 28.7 µM] (inactive)

Tested on: AA1029
Test: as above
Details: P. falciparum in erythrocytes, SYBR Green DNA, 72 h; series mostly up to 12.8 µM; activity, negative = inhibition: at the top concentration
Procedure, shortened: as §1

SMILES	activity, negative = inhibition
C[N+](C)(C)CC(O)CC(=O)O (centres undefined)	-2.63% [at 28.7 µM] (inactive)
CC(C)N1CCN(c2ccc(OC[C@@H]3CO[C@@](Cn4cncn4)(c4ccc(Cl)cc4Cl)O3)cc2)CC1	5.86% (inactive)
C[C@@H]1CCC[C@H](C)N1NC(=O)c1ccc(Cl)c(S(N)(=O)=O)c1	1.07% (inactive)
O=C(Cc1cccs1)NC1C(=O)N2C(C(=O)[O-])=C(C[n+]3ccccc3)CSC12 (centres undefined)	14.8% [at 28.7 µM] (inactive)

Tested on: AS120
Test: as above
Details: P. falciparum in erythrocytes, SYBR Green DNA, 72 h; series mostly up to 28.7 µM; activity, negative = inhibition: at the top concentration
Procedure, shortened: as §1

SMILES	activity, negative = inhibition
C[N+](C)(C)CC(O)CC(=O)O (centres undefined)	2.87% (inactive)
CC(C)N1CCN(c2ccc(OC[C@@H]3CO[C@@](Cn4cncn4)(c4ccc(Cl)cc4Cl)O3)cc2)CC1	9.04% [at 12.8 µM] (inactive)
C[C@@H]1CCC[C@H](C)N1NC(=O)c1ccc(Cl)c(S(N)(=O)=O)c1	4.48% [at 12.8 µM] (inactive)
O=C(Cc1cccs1)NC1C(=O)N2C(C(=O)[O-])=C(C[n+]3ccccc3)CSC12 (centres undefined)	5.1% (inactive)

Tested on: ATS189
Test: as above
Details: P. falciparum in erythrocytes, SYBR Green DNA, 72 h; series mostly up to 12.8 µM; activity, negative = inhibition: at the top concentration
Procedure, shortened: as §1

SMILES	activity, negative = inhibition
C[N+](C)(C)CC(O)CC(=O)O (centres undefined)	5.26% [at 28.7 µM] (inactive)
CC(C)N1CCN(c2ccc(OC[C@@H]3CO[C@@](Cn4cncn4)(c4ccc(Cl)cc4Cl)O3)cc2)CC1	0.962% (inactive)
C[C@@H]1CCC[C@H](C)N1NC(=O)c1ccc(Cl)c(S(N)(=O)=O)c1	2.08% (inactive)
O=C(Cc1cccs1)NC1C(=O)N2C(C(=O)[O-])=C(C[n+]3ccccc3)CSC12 (centres undefined)	6.62% [at 28.7 µM] (inactive)

Tested on: ATS95
Test: as above
Details: P. falciparum in erythrocytes, SYBR Green DNA, 72 h; series mostly up to 12.8 µM; activity, negative = inhibition: at the top concentration
Procedure, shortened: as §1

SMILES	activity, negative = inhibition
C[N+](C)(C)CC(O)CC(=O)O (centres undefined)	5.62% [at 28.7 µM] (inactive)
CC(C)N1CCN(c2ccc(OC[C@@H]3CO[C@@](Cn4cncn4)(c4ccc(Cl)cc4Cl)O3)cc2)CC1	5.63% (inactive)
C[C@@H]1CCC[C@H](C)N1NC(=O)c1ccc(Cl)c(S(N)(=O)=O)c1	7.08% (inactive)
O=C(Cc1cccs1)NC1C(=O)N2C(C(=O)[O-])=C(C[n+]3ccccc3)CSC12 (centres undefined)	0.518% [at 28.7 µM] (inactive)

Tested on: C2A
Test: as above
Details: P. falciparum in erythrocytes, SYBR Green DNA, 72 h; series mostly up to 12.8 µM; activity, negative = inhibition: at the top concentration
Procedure, shortened: as §1

SMILES	activity, negative = inhibition
C[N+](C)(C)CC(O)CC(=O)O (centres undefined)	-6.15% [at 28.7 µM] (inactive)
CN(C)CC/C=C1\c2ccccc2CSc2ccccc21	-19.3% (inactive)
CC(C)N1CCN(c2ccc(OC[C@@H]3CO[C@@](Cn4cncn4)(c4ccc(Cl)cc4Cl)O3)cc2)CC1	-6.64% (inactive)
C[C@@H]1CCC[C@H](C)N1NC(=O)c1ccc(Cl)c(S(N)(=O)=O)c1	0.358% (inactive)
O=C(Cc1cccs1)NC1C(=O)N2C(C(=O)[O-])=C(C[n+]3ccccc3)CSC12 (centres undefined)	-0.714% [at 28.7 µM] (inactive)

Tested on: CP185
Test: as above
Details: P. falciparum in erythrocytes, SYBR Green DNA, 72 h; series mostly up to 12.8 µM; activity, negative = inhibition: at the top concentration
Procedure, shortened: as §1

SMILES	activity, negative = inhibition
C[N+](C)(C)CC(O)CC(=O)O (centres undefined)	0.701% [at 28.7 µM] (inactive)
CC(C)N1CCN(c2ccc(OC[C@@H]3CO[C@@](Cn4cncn4)(c4ccc(Cl)cc4Cl)O3)cc2)CC1	5.38% (inactive)
C[C@@H]1CCC[C@H](C)N1NC(=O)c1ccc(Cl)c(S(N)(=O)=O)c1	0.899% (inactive)
O=C(Cc1cccs1)NC1C(=O)N2C(C(=O)[O-])=C(C[n+]3ccccc3)CSC12 (centres undefined)	3.83% [at 28.7 µM] (inactive)

Tested on: CP191
Test: as above
Details: P. falciparum in erythrocytes, SYBR Green DNA, 72 h; series mostly up to 12.8 µM; activity, negative = inhibition: at the top concentration
Procedure, shortened: as §1

SMILES	activity, negative = inhibition
C[N+](C)(C)CC(O)CC(=O)O (centres undefined)	-2.59% [at 28.7 µM] (inactive)
CN(C)CC/C=C1\c2ccccc2CSc2ccccc21	-15.9% (inactive)
CC(C)N1CCN(c2ccc(OC[C@@H]3CO[C@@](Cn4cncn4)(c4ccc(Cl)cc4Cl)O3)cc2)CC1	-10.6% (inactive)
C[C@@H]1CCC[C@H](C)N1NC(=O)c1ccc(Cl)c(S(N)(=O)=O)c1	-4.92% (inactive)
O=C(Cc1cccs1)NC1C(=O)N2C(C(=O)[O-])=C(C[n+]3ccccc3)CSC12 (centres undefined)	7.4% [at 28.7 µM] (inactive)

Tested on: CP192
Test: as above
Details: P. falciparum in erythrocytes, SYBR Green DNA, 72 h; series mostly up to 28.7 µM; activity, negative = inhibition: at the top concentration
Procedure, shortened: as §1

SMILES	activity, negative = inhibition
C[N+](C)(C)CC(O)CC(=O)O (centres undefined)	1.32% (inactive)
CN(C)CC/C=C1\c2ccccc2CSc2ccccc21	-19.6% [at 12.8 µM] (inactive)
C[C@@H]1CCC[C@H](C)N1NC(=O)c1ccc(Cl)c(S(N)(=O)=O)c1	-2.6% [at 12.8 µM] (inactive)
O=C(Cc1cccs1)NC1C(=O)N2C(C(=O)[O-])=C(C[n+]3ccccc3)CSC12 (centres undefined)	-20.4% (inactive)

Tested on: CP194
Test: as above
Details: P. falciparum in erythrocytes, SYBR Green DNA, 72 h; series mostly up to 12.8 µM; activity, negative = inhibition: at the top concentration
Procedure, shortened: as §1

SMILES	activity, negative = inhibition
C[N+](C)(C)CC(O)CC(=O)O (centres undefined)	4.6% [at 28.7 µM] (inactive)
CC(C)N1CCN(c2ccc(OC[C@@H]3CO[C@@](Cn4cncn4)(c4ccc(Cl)cc4Cl)O3)cc2)CC1	-0.559% (inactive)
C[C@@H]1CCC[C@H](C)N1NC(=O)c1ccc(Cl)c(S(N)(=O)=O)c1	6.55% (inactive)
O=C(Cc1cccs1)NC1C(=O)N2C(C(=O)[O-])=C(C[n+]3ccccc3)CSC12 (centres undefined)	1.04% [at 28.7 µM] (inactive)

Tested on: CP201
Test: as above
Details: P. falciparum in erythrocytes, SYBR Green DNA, 72 h; series mostly up to 12.8 µM; activity, negative = inhibition: at the top concentration
Procedure, shortened: as §1

SMILES	activity, negative = inhibition
C[N+](C)(C)CC(O)CC(=O)O (centres undefined)	4.91% [at 28.7 µM] (inactive)
CN(C)CC/C=C1\c2ccccc2CSc2ccccc21	-21.2% (inactive)
CC(C)N1CCN(c2ccc(OC[C@@H]3CO[C@@](Cn4cncn4)(c4ccc(Cl)cc4Cl)O3)cc2)CC1	-1.77% (inactive)
C[C@@H]1CCC[C@H](C)N1NC(=O)c1ccc(Cl)c(S(N)(=O)=O)c1	-3.3% (inactive)
O=C(Cc1cccs1)NC1C(=O)N2C(C(=O)[O-])=C(C[n+]3ccccc3)CSC12 (centres undefined)	0.586% [at 28.7 µM] (inactive)
